The text below walks through data of PubChem BioAssay (NCI).

This is part of a sample that, as a whole, favours compounds with a hit. Of some 83,000 tested, about 20% had one in any assay.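 Cell lines were cultured in 96-well plates, exposed to a single compound concentration, and assessed for percent growth 48 hours later.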 A number with no mark means an inactive call. Calls of active or inactive are those of the source. How the source made its calls: active means growth percent below 10; inactive means the rest.

This assay concerns MDA-MB-468 breast. Kind of assay: NCI-60 one-dose screen, 48 h (100 = growth as untreated, 0 = no growth, -100 = all killed). The settings on record: 10 µM unless noted.
`Cc1ccc(C)n1/C=C/n1c(C)ccc1C`: the growth was 95.1%. As for `CC(C)CCC[C@@H](C)[C@H]1CC[C@H]2[C@@H](Nc3ccc(O)cc3)CCC[C@]12C`, the figure is -13.8% (active); as for `Clc1ccc2c(NCCCNc3nc(-n4ccnc4)nc4ccccc34)ccnc2c1`, 53.3%. For `COC(=O)[C@]12CC[C@@H](C(/C=C/c3cccnc3)=N/O)[C@@H]1[C@H]1CC[C@@H]3[C@@]4(C)CC(=C/c5cccnc5)/C(=N/O)C(C)(C)[C@@H]4CC[C@@]3(C)[C@]1(C)CC2`, the growth is 13.1%.

As to `COC(=O)CSc1ccc(Cl)cc1`, the growth was 126%. In the case of `CCCC(CC)(C(=O)Nc1ccc2nc(C)cc(N)c2c1)C(=O)Nc1ccc2nc(C)cc(N)c2c1`, the growth is 87%. The same measure for `O=[N+]([O-])c1cc(/C=N/Nc2nc(N/N=C/c3ccc(Cl)c([N+](=O)[O-])c3)nc(N3CCCCC3)n2)ccc1Cl`: 68.8%. As for `CC[C@]12C=CCN3CC[C@@]4(c5cc(NC(=O)COc6cc(O)c7c(=O)cc(-c8ccccc8)oc7c6)c(OC)cc5N(C)[C@H]4[C@@](O)(C(=O)OC)[C@@H]1OC(C)=O)[C@@H]32`, the figure is -74.6% (active). The same measure for `O=S(=O)(NCCNc1nccc(-c2c(-c3cccc(O)c3)nc3occn23)n1)c1ccc(Cl)cc1`: 97.9%. Regarding `CC(/C=C/c1ccccc1)=N/NC(=O)c1ccncc1`, the growth was 98.8%. The same measure for `Oc1ccccc1N=Cc1c(O)ccc2ccccc12`: 83.2%; for `CC/C=C\C[C@H]1CC=C2C(=O)C=C[C@@H]2CC=CCCCC(=O)O[C@@H](CCCCC)CC=C2C(=O)C=C[C@@H]2CC=CCCCC(=O)O[C@@H](CCCCC)CC=C2C(=O)C=C[C@@H]2CC=CCCCC(=O)O[C@@H](CCCCC)CC=C2C(=O)C=C[C@@H]2CC=CCCCC(=O)O1`: 29.8% [7.9 µM]. As for `Oc1ccc(C#CCOc2ccccc2)cc1CNCCN(Cc1ccccn1)Cc1ccccn1`, the figure is -10.4% (active); as for `N=C(N)c1ccc(-c2ccc(-c3ccccc3)o2)nc1`, 59.9%. Consider `Cc1ccc(/C=C/C(=N/N=C(N)N)c2ccccc2)cc1`, for which the growth was -6.79% (active). The same measure for `C=C1c2c(C)nn(-c3ccc(N)cc3)c2N(C)C23CC1C1(C)c4c(C)nn(-c5ccc(N)cc5)c4N(C)C(C)(CC12)C3` (stereo not given): 59.5%; for `CCCCCCCCCCCCCCCCCC1=NCCCN1CCO`: 110%.

As for `O=C(O)CCCN1C(=O)CSC1=S`, the growth is 99.3%.

As for `O=C(/C=C/c1ccccc1Cl)c1cccc(OCCCCOc2cccc(C(=O)/C=C/c3ccccc3Cl)c2)c1`, the growth was 110%. With `Cc1ccc(C)c(NC(=O)c2sc3c(=O)[nH]cnc3c2C)c1`, the growth is 67.2%.

For `CC1(C)CC[C@]2(CO)CC[C@]3(C)[C@](O)([C@H](O)C[C@@H]4[C@@]5(C)CCCNC(C)(C)[C@@H]5CC[C@]43C)[C@@H]2C1`, the growth is 81.3%.

On to `Cc1ccc(/C=C/C(=O)c2ccc(NC(=O)CSc3nc4c([nH]3)c(=O)n(C)c(=O)n4C)cc2)c(C)c1`, for which the growth is 34.1%.

With `CN(CCO)c1ccc(N2Cc3ccccc3OC3=C2C(=O)c2c(O)ccc(O)c2C3=O)cn1`, the growth was -64.7% (active). As for `O=C1/C(=C/c2ccc(Cl)cc2)CCC/C1=C\c1ccc(Cl)cc1`, the figure is 67.9%; as for `COc1ccc(-c2ccc(-c3ccc(C(=N)N)nc3)s2)cc1`, -69.9% (active); as for `Cn1c(-c2ccccc2)c(/C=C/C2=[N+](C)c3ccccc3C2(C)C)c2ccccc21`, -16.5% (active). As for `CN(C)c1ccc2nc3ccc(=[N+](C)C)c([N+](=O)[O-])c-3sc2c1`, the figure is 0.864% (active); as for `Cc1ccc(-c2nc(SCc3nc4cc(Cl)c(Cl)cc4[nH]3)[nH]c(=O)c2C#N)cc1`, 116%. In the case of `CCC1N=C(N)N=C(N)N1c1ccc(Cl)cc1` (stereo not given), the growth was 80.6%. For `CCCCC(CC)CN=C(N)NC(N)=NCCCCCCN=C(N)NC(N)=NCC(CC)CCCC` (stereo not given), the growth is -85.7% (active).

Take `CC(C)[C@@H]1NC(=O)[C@]2(C)CSC(=N2)c2ccnc(c2)CNC(=O)C[C@@H](/C=C/CCS)OC1=O`: the growth was 42.7%. The same measure for `COc1cc(C(=O)NC(=S)NCc2ccncc2)cc(OC)c1OC`: 94.2%. Turning to `C=C1C(=O)O[C@H]2[C@H]1CC/C(COC(=O)NCc1ccc(Cn3c(=O)sn(-c4ccc(I)cc4)c3=O)cc1)=C\CC[C@@]1(C)O[C@@H]21`, the growth is 29.6%. As for `c1ccc2cc(Cn3c[n+](Cc4ccc5ccccc5c4)c4ccccc43)ccc2c1`, the figure is -21% (active); as for `COc1ccc(Cn2cc3c(c2-c2ccccc2)CCCc2cnoc2-3)cc1`, 47.7%; as for `Cc1cccc(C)c1N=c1oc2ccc(Cl)cc2nc1-c1ccccc1O`, 94.8%.

`COc1cc(/C=N/OC(=O)Nc2ccccc2)cc(OC)c1OC`: the growth was 105%.

Turning to `Nc1ccc(-c2ccc(N)c(Br)c2)cc1Br`, the growth is 19.8%. As for `O=C1/C(=C\c2cccnc2)SC(=S)N1CCc1ccc(O)cc1`, the growth is 35.2%.

As to `COc1cccc(NC(=O)c2sc3nc4c(cc3c2N)C(=O)CCC4)c1`, the growth was 49.5%.
